Assay outcomes deposited in PubChem by National Center for Advancing Translational Sciences (NCATS).
hERG WT inh: KCNH2 (human, wildtype) channel inhibition | AID 720551 | activity change, % at 1.84 µM | Q12809 | U2OS, BacMam KCNH2, thallium flux FluxOr; active compounds read low | 340,000 tested, 0.37% active;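 active means maximum activity change below -70%; inconclusive means maximum activity change between -70% and -50%; inactive means maximum activity change above -50%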; further: on the % scale 0 is the no-effect control and ±100 the full control effect
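U2OS cells transduced with wild-type KCNH2 virus are loaded with FluxOr dye for 45 min, and thallium flux is measured in kinetic reads before and after stimulation buffer. Rate constants are normalized to DMSO controls.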
Rango-impB inh: Rango-importin beta binding inhibition | 340,000 tested, 0.031% active | Q14974 | Potency, µM (doses to about 92.2 µM), inactives show top-dose inhibition of complex formation | Rango CFP/YFP FRET sensor + importin beta, 45 min;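 further: potency means the concentration at half of the fitted maximal effect; 0% = DMSO wells and 100% = buffer wells lacking importin beta; nearly all actives have a fitted effect of over 15% in size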
Target sequence (Q14974 whole entry, looked up): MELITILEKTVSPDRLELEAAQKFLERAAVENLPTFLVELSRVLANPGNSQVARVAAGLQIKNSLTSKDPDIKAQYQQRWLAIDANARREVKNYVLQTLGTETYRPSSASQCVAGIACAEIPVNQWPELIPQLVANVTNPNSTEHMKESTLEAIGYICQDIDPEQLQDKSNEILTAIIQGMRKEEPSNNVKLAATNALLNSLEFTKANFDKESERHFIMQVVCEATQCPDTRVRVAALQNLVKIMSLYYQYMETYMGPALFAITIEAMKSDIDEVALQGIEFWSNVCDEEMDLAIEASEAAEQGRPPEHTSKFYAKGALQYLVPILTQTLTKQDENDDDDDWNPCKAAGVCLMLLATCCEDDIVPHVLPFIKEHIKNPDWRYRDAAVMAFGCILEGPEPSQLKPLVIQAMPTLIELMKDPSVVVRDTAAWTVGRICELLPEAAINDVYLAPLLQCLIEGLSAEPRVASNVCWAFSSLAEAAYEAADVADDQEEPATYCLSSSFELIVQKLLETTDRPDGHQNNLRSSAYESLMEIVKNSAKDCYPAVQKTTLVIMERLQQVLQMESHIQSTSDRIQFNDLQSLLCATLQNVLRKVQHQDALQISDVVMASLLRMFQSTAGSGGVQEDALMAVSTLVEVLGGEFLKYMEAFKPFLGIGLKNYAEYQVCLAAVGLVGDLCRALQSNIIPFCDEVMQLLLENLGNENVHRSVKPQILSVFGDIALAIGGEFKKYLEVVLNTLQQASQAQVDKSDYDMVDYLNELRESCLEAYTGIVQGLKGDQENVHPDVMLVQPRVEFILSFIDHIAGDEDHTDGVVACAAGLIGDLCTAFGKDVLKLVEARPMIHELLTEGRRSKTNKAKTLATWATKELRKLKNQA
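Inhibition scored from the CFP 486 nm/YFP 530 nm FRET ratio 45 min after adding 0.125 microM importin beta to 50 nM Rango biosensor preincubated 5 min with compound (room temperature, PBS with DTT, Tween-20, BSA). No-importin wells as positive control.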
KCNH2 3.1 inh: KCNH2 3.1 (human) potassium channel inhibition; U2OS KCNH2 3.1, thallium flux FluxOr; active compounds read low; activity change, % (tested at about 1.8 µM); 340,000 tested, 0.95% active; AID 720553;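 active means maximum activity change below -70%; inconclusive means maximum activity change from -70% to -50%; inactive means maximum activity change above -50%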;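 further: thallium influx rate constant from kinetic fluorescence after stimulation buffer; on the % scale 0 is the no-effect control and ±100 the full control effect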
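Thallium flux read-out: FluxOr dye with Red40 quencher in HBSS/HEPES, 45 min at RT. Rate constants from kinetic reads were normalized to positive and negative DMSO controls. Cells: U2OS virally expressing the 3.1 isoform.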
Rango release inh: inhibition of RanGTP-driven Rango-importin beta dissociation | Biochemical FRET Rango-importin beta, RanGTP-induced dissociation | Potency, µM (series often up to 46.1 µM), without a hit: at the highest dose activity change, negative = inhibition | 340,000 tested, 0.071% active; further: potency means the concentration at half of the fitted maximal effect; % of control where 0% means no effect; nearly all actives have a fitted effect of over 45% in size
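Quantitative HTS using a FRET biosensor: 0.1 uM Rango, 0.25 uM importin beta, 0.6 uM Ran, 2 mM GTP, 0.2 uM RCC1 final, PBS with DTT, Tween-20 and BSA. Post-read taken 45 min after Ran addition.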
* hit, by the source's call; ? = inconclusive; nt = not tested or not shown; ! = a repeat was not active. Rows were chosen to be rich in hits. Some 1.3% of all compounds tested hit in one or more screens of this group. Unless noted, the call rests on the fitted dose curve.

SMILES | hERG WT inh | Rango-impB inh | KCNH2 3.1 inh | Rango release inh
O=C(c1ccc2c(c1)OCCO2)C1CCN(C(=O)c2ccc(F)cc2)CC1 | -159* | -6% | 5 | -15%
CC(/C=C\c1cccnc1)=C/C(=O)O | -1 | -2% | -77*! | -8%
COc1ccc(C(CCNC(C)c2ccccc2)c2ccc(F)cc2)cc1 (centres undefined) | -76* | -3% | -2 | 1%
CCOC(=O)C1(CCOc2ccccc2)CCN(Cc2cccc(OC)c2)CC1 | -96* | 1% | -116* | -8%
O=C1OC(c2ccccc2)(c2ccccc2)c2ccccc21 | -45 | 1% | -40 | -9%
COc1cc(O)c(C(CCN2CCOCC2)c2ccc3c(c2)OCO3)c(OC)c1 (centres undefined) | -4 | -3% | ? | -9%
Cc1ccc(C)c(NC(=O)COC(=O)c2cc3ccccc3oc2=O)c1 | 2 | -4% | 3 | -10%
CCCCC1=CC2=CC(=O)C(C)(OC(=O)CC)C(=O)C2=CN1Cc1ccc(OC)cc1 (centres undefined) | -7 | ? | -14 | 8.2µM*
CCOc1ccc(C(C)=O)cc1COC(=O)c1ccccc1C(=O)N(C)Cc1ccccc1 | -16 | 4% | -14 | 16%
O=C(NCc1ccco1)c1cc(NS(=O)(=O)c2cccc([N+](=O)[O-])c2)ccc1O | -152* | 2% | -198* | 2%
O=C(CCNC(=O)C1CCN(S(=O)(=O)c2ccc(F)cc2)CC1)NCc1ccc(Cl)cc1 | -22 | 0% | -113* | 4%
O=C(c1ccc2c(c1)OCCO2)C1CCN(C(=O)c2ccc(F)c(F)c2)CC1 | -1 | 2% | -2 | 2%
COc1ccc(C(=O)c2c(-c3ccc(OC)cc3)oc3ccccc23)cc1 | -13 | -2% | -71* | 1%
CN(C(=O)COC(=O)/C=C/c1cccs1)C1CCCCC1 | 2 | ? | -4 | 1%
Cc1ccc(-c2cc(Cc3ccccn3)c(=O)[nH]n2)cc1 | -152* | -1% | -159* | 14%
Cc1ccc(S(=O)(=O)N2CCN(CC(=O)Nc3ccnn3C3CCCC3)CC2)cc1 | 12 | 7% | 5 | 21%
C=CCNC(=O)c1ccc(CN(c2ccc(OCC)cc2)S(=O)(=O)c2ccc(C)cc2)cc1 | ? | 2% | -88* | 12%
CCOC(=O)c1c(NC(=O)CNC2CCCCC2)sc(C)c1C | 6 | 1% | -83* | 3%
CCCCn1cnc2c(SCc3ccc(Br)cc3)nc(N)nc21 | 1 | 2% | -27 | 6%
COc1ccccc1C(=O)Nc1ccnn1C1CCN(CCCc2ccccc2)CC1 | -105* | -2% | -103* | 6%
Cn1cc(C(=O)N2CCN(c3cccc(Cl)c3)CC2)c(=O)c2cc(S(=O)(=O)N3CCOCC3)ccc21 | -4 | ? | 16 | -11%
COc1ccc(Nc2nnc(SC(C(=O)Nc3cc(C)ccc3C)c3ccccc3)s2)cc1 (centres undefined) | 1 | -1% | -6 | 0%
COc1ccc(OC)c(NC(=O)COC(=O)CCNc2ccccc2OC)c1 | -4 | 1% | -20 | -6%
C=CCc1ccc(OCC(O)CN2CCN(c3ccccc3OC)CC2)c(OC)c1 (centres undefined) | -5 | -2% | -8 | 20%
Cc1cccc(CC2S/C(=N/N=C/c3ccco3)N(c3ccccc3)C2=O)c1 (centres undefined) | -8 | 3% | -104* | -9%
SMILES | hERG WT inh | Rango-impB inh | KCNH2 3.1 inh | Rango release inh
CCOC(=O)CCc1ccc(NC(=O)/C=C/c2ccc([N+](=O)[O-])o2)cc1 | 8 | -6% | 19 | 10µM*
CCCCN(C(=O)c1ccc(Cl)cc1)C1CC2CCC(C1)N2C (centres undefined) | 5 | ? | -82* | 0%
CCOc1ccc(S(=O)(=O)N(C)CC(=O)N2CCCC2)cc1 | -9 | 6% | -100* | -13%
Cc1cccc(OCCCc2c(C)n[nH]c2C)c1 | -3 | 0% | -75* | 5%
Nc1cccc(-c2cn(-c3cc4cc(C#CC5(O)CCCCC5)ccc4oc3=O)nn2)c1 | nt | -1% | nt | -6%
CCOC(=O)c1c(NC(=O)CNCCO)sc(C)c1C | -9 | ? | -4 | 2%
